Experimental data taken from PubChem BioAssay AID434927 (Sanford-Burnham Center for Chemical Genomics, 2010).
Values without a mark were called inactive. Activity calls are given as the source filed them.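 The calls were made as follows: active = inhibition above about 23% in any of six single-dose repeats (limit read from the data); inactive = the rest.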

Molecular target: Intestinal-type alkaline phosphatase (Homo sapiens) (UniProt P09923)
Assay: human IAP inhibitors, confirmation, biochemical, luminescence, single concentration, uHTS hits (AID 434927);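 also: plate controls were DMSO wells with enzyme for no effect and wells lacking enzyme for full effect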
Conditions: purified human IAP, CDP-Star luminescence, 30 min; at 8.3 µM; hits give high values

Sequence of Intestinal-type alkaline phosphatase (Homo sapiens) (P09923 whole entry, looked up): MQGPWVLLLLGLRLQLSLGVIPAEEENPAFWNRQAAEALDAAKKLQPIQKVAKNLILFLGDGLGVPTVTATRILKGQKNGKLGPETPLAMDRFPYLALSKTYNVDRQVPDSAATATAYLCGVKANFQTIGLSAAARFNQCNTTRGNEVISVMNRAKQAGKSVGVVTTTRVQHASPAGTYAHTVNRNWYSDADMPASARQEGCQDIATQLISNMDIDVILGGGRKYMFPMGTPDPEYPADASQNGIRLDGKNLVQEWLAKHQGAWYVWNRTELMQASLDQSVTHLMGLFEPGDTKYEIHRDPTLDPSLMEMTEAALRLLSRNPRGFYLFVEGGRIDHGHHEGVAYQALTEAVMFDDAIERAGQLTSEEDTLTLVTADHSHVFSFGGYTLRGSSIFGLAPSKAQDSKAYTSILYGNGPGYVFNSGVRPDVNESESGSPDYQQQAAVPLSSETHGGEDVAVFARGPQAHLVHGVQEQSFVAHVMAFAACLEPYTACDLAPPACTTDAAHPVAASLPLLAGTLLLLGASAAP

Compound | inhibition
Cc1cc(NC(=O)c2ccc(N3C(=O)C4C5C=CC(C5)C4C3=O)cc2)no1 (stereo not given) | -161%
CCn1cnc2sc(C(=O)O)c(C)c2c1=O | 64% (active)
CN(C)S(=O)(=O)c1cccc(NC(=S)NNC(=O)c2cc3ccccc3cc2O)c1 | 72.3% (active)
O=C(COc1ccc(Br)cc1)NCCCn1ccnc1 | 50.5% (active)
Cc1cccc(SCc2noc(C(=O)NCC3CCCO3)c2C(=O)O)c1 (stereo not given) | -213%
CC(NC(=S)NC1CCC(C(C)(C)C)CC1)c1ccccc1 (stereo not given) | -111%
COc1cc(/C=C(\C#N)C(=O)c2ccc(O)c(O)c2)cc(I)c1O | 40.4% (active)
O=C(NNc1ncnc2c1cnn2-c1ccc(F)cc1)c1ccco1 | -47.2%
Cc1ccc(NCc2ccc([N+](=O)[O-])s2)cc1 | 26.1% (active)
O=Nc1[nH]c(=O)c(/C=C(\O)c2ccccc2)nc1NO | -84.9%
Nc1ccc(-c2c3ccc(=O)cc-3oc3cc(O)ccc23)cc1C(=O)O | 64.5% (active)
Cc1cc(C)c2nc(SCC(=O)NNC(=O)c3ccco3)c(C)cc2c1 | -58.7%
COc1cccc(/C=N/Nc2nc(-c3cccnc3)nc3ccccc23)c1 | -0.0482%
COc1ccccc1N(C)S(=O)(=O)c1ccc(Cl)c(C(=O)NNC(=O)c2ccccc2O)c1 | 59.4% (active)
O=C(CCN1C(=O)/C(=C/c2ccccc2Cl)SC1=S)NNC(=O)c1ccccc1O | 62.3% (active)
O=C(N/N=C/c1c(O)ccc2ccccc12)c1[nH]ncc1Br | 42.8% (active)
N#Cc1c(-c2ccccc2)nc(N2CCOCC2)[nH]c1=O | 27.5% (active)
O=c1c2c(-c3cccs3)csc2ncn1-c1ccc(Br)cc1 | -112%
O=C(NC(=S)NNC(=O)c1ccccc1O)c1ccc(F)cc1 | 62.4% (active)
COc1cc(/C=C/C(=O)OCC(=O)NC(=O)NC2CCCCC2)ccc1OC(F)F | 78.7% (active)
CC1C(=O)NN=C1C(=O)N/N=C\c1ccc(O)cc1O (stereo not given) | -78.7%
CCOc1cccc(OCCOCCOc2ccccc2C(C)=O)c1 | -219%
CCc1ccc(/C=N/Nc2ncnc3nc[nH]c23)cc1 | 33.8% (active)

Compound | inhibition
COc1ccc(CCN2C(=O)c3ccncc3C2=O)cc1OC | 67.1% (active)
COc1ccc2nc3cc(Cl)ccc3c(Nc3cc(CN4CCCC4)c(O)c(CN4CCCC4)c3)c2n1 | -60.1%
CCOC(=O)c1cnc(SCC(=O)c2ccccc2)nc1N | -436%
Cc1cc2cc3c(cc2nc1SCC(=O)Nc1nc(C)c(C)s1)OCO3 | 43.9% (active)
COc1ccc(C2=NN(C3=NN=C(N)Cc4ncnn43)C(O)(C(F)(F)F)C2)cc1 (stereo not given) | 42% (active)
Cc1ccsc1C(=O)NNC(=S)NC1CCCCC1 | 49.4% (active)
O=C1Nc2ccccc2/C1=N\N=C\c1ccc(O)c(O)c1 | 61.5% (active)
O=C(NN1C(=O)CSC1=S)C(=O)NN1C(=O)CSC1=S | 73.8% (active)
CC(C)Oc1ccc(C(=O)Nc2ncn[nH]2)cc1 | -64.7%
Cc1ccccc1CNC(=O)c1ccccc1N | 37.2% (active)
CN(CC(=O)Nc1ccccc1F)CC(=O)Nc1ccc(F)c(F)c1F | 51.6% (active)
O=c1c2cc(O)c(O)cc2oc2cc(O)c(C3OC(CO)C(O)C(O)C3O)c(O)c12 (stereo not given) | -148%
COc1cc(Cl)ccc1OCc1cc(C(=O)N2CCCCCCC2)no1 | 34.5% (active)
C=CCN1C(=O)/C(=C\C=C2\N(C)c3ccccc3C2(C)C)SC1=S | -267%
Cc1ccc(O)c(-c2cc(C(=O)NCc3ccc4c(c3)OCO4)[nH]n2)c1 | 19.7% (active)
O=c1c2ccccc2nc(N/N=C/c2c(O)ccc3ccccc23)n1O | -53.7%
CCCn1c(/C=C/c2ccccc2)nc2ccccc21 | 36.8% (active)
O=C(Nc1cccc(-c2cccc(F)c2)c1)C1CCN(C2CCC2)CC1 | 67.6% (active)
O=C(/C=C/c1ccccc1O)c1ccco1 | -104%
CCC1CCCCN1C1Sc2ccc(C(=O)OC)cc2NC1=O (stereo not given) | -69.1%
O=C(CSc1nc(-c2cccs2)cc(C(F)(F)F)n1)NCc1ccccc1 | 36.7% (active)
CC(=O)Nc1cccc(C(=O)NNC(=O)c2n[nH]c(=O)c3ccccc23)c1 | -125%
